# Compounds without any hit were thinned out: in the full panel of roughly 83,000, 20% have a hit.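 Method: cells in 96-well plates; compound added at one concentration; 48 h incubation; percent growth measured; values under 10 scored active.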 Values without a mark were called inactive. Active and inactive are the calls of the source.
# Columns and labels:
# Assay in all cases: NCI-60 one-dose screen, 48 h (100 = growth as untreated, 0 = no growth, -100 = all killed)
# DU-145 prostate = settings: 10 µM unless noted
# K-562 leukemia = settings: 10 µM unless noted
# MALME-3M melanoma = settings: 10 µM unless noted
# MDA-MB-231 breast = settings: 10 µM unless noted
# RXF 393 renal = settings: 10 µM unless noted
# SF-268 CNS = settings: 10 µM unless noted
# SF-295 CNS = settings: 10 µM unless noted
# SF-539 CNS = settings: 10 µM unless noted
# UACC-257 melanoma = settings: 10 µM unless noted
# M14 melanoma = settings: 10 µM unless noted
# HCT-15 colon = settings: 10 µM unless noted
# HT29 colon = settings: 10 µM unless noted
# SNB-75 CNS = settings: 10 µM unless noted
# SNB-19 CNS = settings: 10 µM unless noted
# PC-3 prostate = settings: 10 µM unless noted
# SK-MEL-5 melanoma = settings: 10 µM unless noted
# UACC-62 melanoma = settings: 10 µM unless noted
# LOX IMVI melanoma = settings: 10 µM
# SK-MEL-28 melanoma = settings: 10 µM unless noted
# U251 CNS = settings: 10 µM unless noted
SMILES,growth (DU-145 prostate),growth (K-562 leukemia),growth (MALME-3M melanoma) [%],growth (MDA-MB-231 breast) [%],growth (RXF 393 renal) [%],growth (SF-268 CNS) [%],growth (SF-295 CNS),growth (SF-539 CNS),growth (UACC-257 melanoma) [%],growth (M14 melanoma) [%],growth (HCT-15 colon),growth (HT29 colon),growth (SNB-75 CNS) [%],growth (SNB-19 CNS) [%],growth (PC-3 prostate) [%],growth (SK-MEL-5 melanoma),growth (UACC-62 melanoma) [%],growth (LOX IMVI melanoma) [%],growth (SK-MEL-28 melanoma) [%],growth (U251 CNS) [%]
CCCCCC(=O)OCCC1CCCCC1,98.2%,107%,84.1,114,104,93,108%,97.8%,95.9,94,107%,101%,89.1,112,98.7,100%,104,98.6,105,
NCC(O)C(O)C(O)C(O)CO (configuration not stated),101%,103%,90.5,91.9,109,96.2,106%,101%,85,93.9,106%,95.9%,91.8,104,,101%,,97.8,108,90.5
CC(CCC#N)(CCC#N)C(=O)c1ccccc1,106%,104%,114,109,98.6,112,113%,115%,106,115,100%,103%,96.7,102,,109%,104,100,119,109
OCc1cccnc1,111%,117%,121,103,112,97.7,99%,95.3%,91.2,98.2,92.4%,107%,102,,94.7,116%,103,104,111,91.8
CCOC(=O)/C(C)=C\c1ccc(OC)c(OC)c1,99.5%,87%,112,102,112,98.3,100%,101%,108,105,101%,106%,92.9,,97.5,,101,98,108,94
CCCCOC(=O)c1ccccc1O,120%,131%,104,104,161,117,110%,106%,99.4,117,104%,111%,85.9,102,101,104%,,100,113,
Nc1ccn(C2CC(N)C(CO)O2)c(=O)n1 (configuration not stated),51.2%,83.9%,79.2,94.4,128,102,82.4%,76.3%,96,66.2,71.4%,81.3%,77.6,,74.8,83.6%,,75.4,118,80.9
Cc1cc(Cc2ccccc2)c(O)c(Cc2ccccc2)c1,103%,82.6%,103,91.6,88.2,93.4,101%,101%,93.4,91.5,89.8%,104%,75.5,,88.3,98.6%,71.4,80.7,106,86.5
COC(=O)c1ccc([N+](=O)[O-])c(C)c1,113%,134%,96.9,117,105,105,109%,96.2%,101,94,94.9%,121%,88.4,,93.4,109%,107,107,102,101
CCCCCCCCCCCCCCCCCC(=O)NCCNC(=O)CCCCCCCCCCCCCCCCC,97.5%,57.4%,93.5,75.3,109,89.3,100%,96.9%,105,95.6,95.1%,49.1%,82.8,,65,102%,104,61.4,105,94.5
O=C(Oc1ccccc1Cl)c1ccc(Cl)cc1Cl,110%,99.6%,103,98.3,102,105,95.1%,95.6%,94.3,98.1,103%,105%,91.8,99.6,93.6,102%,,104,109,
CCOC(=O)C(CCC#N)(CCC#N)C(=O)OCC,110%,115%,113,105,104,99.2,96.4%,103%,103,89.2,98.7%,111%,80.9,,97.6,102%,103,111,107,102
C=CCc1cc(OC)c(O)c(OC)c1,107%,119%,95.1,104,119,97,97.3%,92.1%,101,101,98.7%,99.7%,90.9,,,99.8%,103,101,108,97.2
Cc1cc(=O)n(Nc2ccccc2)c(O)c1C#N,109%,92.5%,105,103,124,102,101%,104%,116,99.4,112%,105%,97.4,,99.4,104%,103,96.6,111,103
COc1cc(N)c2ncccc2c1Cl,119%,102%,113,96.2,96.5,106,101%,87.3%,109,103,90.5%,,99.8,98.8,93.3,96.4%,86.7,104,121,101
NC(=O)c1cc2c3ccccc3ccn2c1-c1ccccc1,5.57% (active),4.64% (active),86,29.3,25.5,22,4.09% (active),-19.7% (active),64.9,11.3,4.13% (active),7.35% (active),59.9,,37.3,-34.2% (active),31.7,20,105,
OCCNc1ccccc1,103%,104%,102,104,109,97.2,108%,95.9%,108,97.8,105%,104%,91.3,116,95.7,,109,94.3,107,
ClCC(Cl)[C@@H]1CC2C=CC1C2 (some centres not stated),113%,105%,102,96.8,105,108,91.3%,110%,105,112,109%,107%,93.6,,102,99.1%,98.7,97.7,106,99.5
CCOC(=O)CSCCC#N,108%,112%,106,110,97.8,101,94.7%,92.2%,95.4,94.9,100%,,97,104,97.8,111%,99.3,96.3,96.6,105
CC(=O)/C(C)=N\OC(=O)Nc1ccccc1,104%,98.4%,104,99.3,125,101,101%,95.3%,98.7,101,103%,,82.7,98,97.5,99.1%,107,94.6,112,93
